In PubChem BioAssay (EPA / NIEHS) one finds outcome and AC50 data, which are given here for 24 molecules.

Broadly, the AC50 is the concentration at which the activity in the assay is half-maximal.

SMILES strings stand for the structures. Results filed as inconclusive are left out. Active and inactive are the calls of the source. How the source made its calls: active means hit-call score of the fitted dose curve at least 0.9, where 1 is the maximum; inconclusive means response in the unintended direction; inactive means score below 0.9.

Chain of human AKT serine/threonine Kinase 1 (AKT1), AKT1 (gene 207) (P31749 whole entry, looked up): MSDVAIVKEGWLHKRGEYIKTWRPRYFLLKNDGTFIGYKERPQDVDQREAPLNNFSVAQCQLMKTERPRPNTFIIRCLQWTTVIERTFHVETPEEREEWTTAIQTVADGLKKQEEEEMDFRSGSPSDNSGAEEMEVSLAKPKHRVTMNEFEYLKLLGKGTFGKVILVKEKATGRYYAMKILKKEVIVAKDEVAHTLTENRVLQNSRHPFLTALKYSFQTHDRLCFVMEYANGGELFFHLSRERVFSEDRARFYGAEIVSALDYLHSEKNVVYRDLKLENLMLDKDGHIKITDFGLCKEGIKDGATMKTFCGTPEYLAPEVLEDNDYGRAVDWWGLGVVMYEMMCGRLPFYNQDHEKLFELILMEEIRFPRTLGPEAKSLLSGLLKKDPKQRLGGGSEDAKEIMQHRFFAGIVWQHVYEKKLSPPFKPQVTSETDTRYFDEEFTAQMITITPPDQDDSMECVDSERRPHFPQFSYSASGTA
Chain of human Acetylcholinesterase (AChE), ACHE (gene 43) (P22303 whole entry, looked up): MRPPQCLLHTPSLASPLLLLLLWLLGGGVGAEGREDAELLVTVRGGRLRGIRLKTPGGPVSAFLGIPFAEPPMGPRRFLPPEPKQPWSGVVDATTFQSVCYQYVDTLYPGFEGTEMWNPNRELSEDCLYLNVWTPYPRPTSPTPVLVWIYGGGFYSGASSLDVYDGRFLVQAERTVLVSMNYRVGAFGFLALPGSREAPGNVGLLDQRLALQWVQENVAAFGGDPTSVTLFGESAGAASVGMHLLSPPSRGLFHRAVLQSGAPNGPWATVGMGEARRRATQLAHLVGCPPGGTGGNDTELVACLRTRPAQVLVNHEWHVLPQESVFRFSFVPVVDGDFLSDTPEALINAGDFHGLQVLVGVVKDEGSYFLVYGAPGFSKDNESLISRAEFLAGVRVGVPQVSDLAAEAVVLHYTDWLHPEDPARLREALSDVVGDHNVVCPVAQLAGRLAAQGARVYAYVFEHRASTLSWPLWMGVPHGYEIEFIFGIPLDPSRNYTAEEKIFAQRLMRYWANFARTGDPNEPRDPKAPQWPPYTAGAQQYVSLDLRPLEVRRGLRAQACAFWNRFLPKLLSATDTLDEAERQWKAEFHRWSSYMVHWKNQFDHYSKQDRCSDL
Chain of human Caspase 2 (CASP2), CASP2 (gene 835) (P42575 whole entry, looked up): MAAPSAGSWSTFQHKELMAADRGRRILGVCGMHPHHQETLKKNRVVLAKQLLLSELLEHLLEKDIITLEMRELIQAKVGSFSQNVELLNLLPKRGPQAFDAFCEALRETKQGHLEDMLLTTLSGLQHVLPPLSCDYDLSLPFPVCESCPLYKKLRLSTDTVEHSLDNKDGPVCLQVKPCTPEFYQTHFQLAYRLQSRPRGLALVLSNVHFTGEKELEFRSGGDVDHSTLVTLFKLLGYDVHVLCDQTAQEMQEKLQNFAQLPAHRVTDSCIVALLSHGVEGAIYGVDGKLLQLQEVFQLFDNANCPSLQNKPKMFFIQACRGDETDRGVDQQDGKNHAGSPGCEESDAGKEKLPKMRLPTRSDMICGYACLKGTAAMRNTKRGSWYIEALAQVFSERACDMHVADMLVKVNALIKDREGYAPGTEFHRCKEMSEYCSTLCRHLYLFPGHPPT
Chain of Caspase-1 (Homo sapiens) (P29466 whole entry, looked up): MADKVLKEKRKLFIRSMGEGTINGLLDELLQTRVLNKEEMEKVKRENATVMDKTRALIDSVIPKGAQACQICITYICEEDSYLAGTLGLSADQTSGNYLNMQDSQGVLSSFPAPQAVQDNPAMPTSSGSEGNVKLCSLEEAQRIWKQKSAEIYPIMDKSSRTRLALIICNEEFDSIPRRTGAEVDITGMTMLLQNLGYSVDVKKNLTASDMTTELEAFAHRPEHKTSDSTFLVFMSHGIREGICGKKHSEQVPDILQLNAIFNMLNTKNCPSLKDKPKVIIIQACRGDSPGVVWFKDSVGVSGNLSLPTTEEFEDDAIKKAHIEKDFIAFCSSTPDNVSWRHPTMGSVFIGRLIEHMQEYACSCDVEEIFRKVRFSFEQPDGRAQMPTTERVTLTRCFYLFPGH

The target of the first assay is human Acetylcholinesterase (AChE), ACHE (gene 43) (UniProt P22303). As to the kind of experiment: NVS_ENZ_hAChE: NovaScreen (NVS) Enzymatic Assay for human Acetylcholinesterase (AChE) (AID 2283129). The procedure:
NVS_ENZ_hAChE is a biochemical, single-readout assay that uses extracted gene-proteins in a cell-free assay. Measurements were taken 0.33 hour after chemical dosing in a 96-well plate.NVS_ENZ_hAChE is one of one assay component(s) measured or calculated from the NVS_ENZ_hAChE assay. It is designed to make measurements of enzyme activity, a form of enzyme reporter, as detected with absorbance signals by Colorimetric technology.Data from the assay component NVS_ENZ_hAChE was analyzed into 1 assay endpoint. This assay endpoint, NVS_ENZ_hAChE, was analyzed in the positive analysis fitting direction relative to DMSO as the negative control and baseline of activity. Using a type of enzyme reporter, loss-of-signal activity can be used to understand changes in the enzymatic activity as they relate to the gene ACHE. Furthermore, this assay endpoint can be referred to as a primary readout, because this assay has produced multiple assay endpoints where this one serves a enzymatic activity function. To generalize the intended target to other relatable targets, this assay endpoint is annotated to the esterase intended target family, where the subfamily is acetylcholinesterase.
Binding assays used specific radioligands (tritiated, iodinated) with non-radioactive competitive displacement ligands in agonist or antagonist protocols (as indicated) and various reference compounds and inhibitors to titrate specific binding to receptors and transporters. Most enzyme assays (CYPs, kinases, phosphatases, proteases, HDACs) used recombinant protein and specific substrates (fluorescence mostly, some colorimetric and radioactive) and inhibitors, followed by a biochemical separation of substrate and product. All assays for the biochemical HTS were initially run in duplicate at a single concentration (10 uM for CYP450 assays and 25 uM for all others). […] Each assay was run with positive and negative controls, and concurrent controls on every plate. The follow-up (secondary) screen tested active chemical-pairs in concentration series, as well as a few additional assays not tested in the primary screen, some selected negative inactives, and several cases re-run in the concentration series for confirmatory purposes.
As to `CCC(C)n1c(=O)[nH]c(C)c(Br)c1=O` (stereo not drawn), the call was inactive.
For the molecule `N#Cc1c[nH]cc1-c1cccc2c1OC(F)(F)O2`, the molecule was classed as inactive.
As to `N#CN=C1SCCN1Cc1ccc(Cl)nc1`, the AC50 was 19.6 µM (active).
Consider `CCNC(=O)NC(=O)C(C#N)=NOC`, for which the result was inactive.
Regarding `CC1(C)CON(Cc2ccccc2Cl)C1=O`, the molecule was called inactive.
Turning to `CNC(=O)Oc1cccc2ccccc12`, the AC50 is 25 µM (active).
Take `COP(=S)(OC)SCn1nnc2ccccc2c1=O`: the molecule was classed as inactive.

The next assay has as its target Caspase-1 (Homo sapiens) (UniProt P29466). As to the kind of experiment: NVS_ENZ_hCASP1: NovaScreen (NVS) Enzymatic Assay for human Caspase 1 (CASP1) (AID 2283132). The procedure, abridged: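 Cell-free enzymatic assay with E. coli-expressed recombinant protein; fluorescence intensity read 1 hour after dosing. Single-concentration duplicate screen at 25 uM, then concentration-response up to 50 uM; activity fitted relative to DMSO, loss of signal meaning inhibition.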
With `O=c1n(Cl)c(=O)n(Cl)c(=O)n1Cl`, the outcome was inactive.
Take `CCNP(=S)(OC)O/C(C)=C/C(=O)OC(C)C` (stereo not drawn): the call was inactive.
Regarding `COc1cc(OC)nc(NC(=O)NS(=O)(=O)c2ncccc2OCC(F)(F)F)n1`, the outcome was inactive.
Consider `COC(=O)c1c(C(F)F)nc(C(F)(F)F)c(C2=NCCS2)c1CC(C)C`, for which the call was inactive.
Regarding `CCN(CC)C(=O)C(C)Oc1cccc2ccccc12` (stereo not drawn), the result was inactive.
`CC(C)=CC1C(C(=O)OCc2coc(Cc3ccccc3)c2)C1(C)C` (stereo not drawn): the molecule was classed as inactive.

Another assay deals with human Caspase 2 (CASP2), CASP2 (gene 835) (UniProt P42575). As to the kind of experiment: NVS_ENZ_hCASP2: NovaScreen (NVS) Enzymatic Assay for human Caspase 2 (CASP2) (AID 2283135). The procedure:
NVS_ENZ_hCASP2 is a biochemical, single-readout assay that uses extracted gene-proteins from E. coli in a cell-free assay. Measurements were taken 1 hour after chemical dosing in a 96-well plate.NVS_ENZ_hCASP2 is one of one assay component(s) measured or calculated from the NVS_ENZ_hCASP2 assay. It is designed to make measurements of enzyme activity, a form of enzyme reporter, as detected with fluorescence intensity signals by Fluorescence technology.Data from the assay component NVS_ENZ_hCASP2 was analyzed into 1 assay endpoint. This assay endpoint, NVS_ENZ_hCASP2, was analyzed in the positive analysis fitting direction relative to DMSO as the negative control and baseline of activity. Using a type of enzyme reporter, loss-of-signal activity can be used to understand changes in the enzymatic activity as they relate to the gene CASP2. Furthermore, this assay endpoint can be referred to as a primary readout, because this assay has produced multiple assay endpoints where this one serves a enzymatic activity function. To generalize the intended target to other relatable targets, this assay endpoint is annotated to the protease intended target family, where the subfamily is cysteine protease.
Binding assays used specific radioligands (tritiated, iodinated) with non-radioactive competitive displacement ligands in agonist or antagonist protocols (as indicated) and various reference compounds and inhibitors to titrate specific binding to receptors and transporters. Most enzyme assays (CYPs, kinases, phosphatases, proteases, HDACs) used recombinant protein and specific substrates (fluorescence mostly, some colorimetric and radioactive) and inhibitors, followed by a biochemical separation of substrate and product. All assays for the biochemical HTS were initially run in duplicate at a single concentration (10 uM for CYP450 assays and 25 uM for all others). Assay-chemical combinations meeting a pre-defined threshold (e.g., 30% inhibition and other criteria defined below) were then run in singleton concentration-response format with maximum concentration of 20 uM for CYPs and 50 uM for all others. Each assay was run with positive and negative controls, and concurrent controls on every plate. The follow-up (secondary) screen tested active chemical-pairs in concentration series, as well as a few additional assays not tested in the primary screen, some selected negative inactives, and several cases re-run in the concentration series for confirmatory purposes.
Take `CCNC(=O)NC(=O)C(C#N)=NOC`: the molecule was called inactive.
Regarding `CN/C(=N\[N+](=O)[O-])NCc1cnc(Cl)s1`, the call was inactive.
On to `O=C1C2CC=CCC2C(=O)N1SC(Cl)(Cl)Cl` (stereo not drawn), for which the result was inactive.
Consider `CC(C)N1C(=O)N(c2ccccc2)CSC1=NC(C)(C)C`, for which the outcome was inactive.

Another assay concerns the target human AKT serine/threonine Kinase 1 (AKT1), AKT1 (gene 207) (UniProt P31749). Put plainly: NVS_ENZ_hAKT1: NovaScreen (NVS) Enzymatic Assay for human AKT serine/threonine Kinase 1 (AKT1) (AID 2283138). The procedure, abridged: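 Recombinant human AKT1 with a specific substrate, product separated by electrophoretic mobility shift, read after 1 h. Compounds at 25 uM in duplicate, then concentration-response up to 50 uM for hits; inhibition relative to DMSO.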
As for `O=c1n(Cl)c(=O)n(Cl)c(=O)n1Cl`, the molecule was classed as inactive.
Consider `CCOc1nc(F)cc2nc(S(=O)(=O)Nc3c(Cl)cccc3Cl)nn12`, for which the result was inactive.
In the case of `Nc1c(Cl)c(Cl)nc(C(=O)O)c1Cl`, the molecule was classed as inactive.
On the same count and under the same terms, then `N#Cc1c(Cl)cccc1Cl`, with “inactive”.

For the next assay, the target named is human Beta-secretase (BACE), BACE1 (gene 23621) (UniProt P56817). Put plainly: NVS_ENZ_hBACE: NovaScreen (NVS) Enzymatic Assay for human Beta-secretase (BACE) (AID 2283140).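 Further: hits are inhibitors that reduce fluorescent substrate signal versus DMSO.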 The procedure, abridged: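 Cell-free assay of recombinant Sf9-expressed human BACE with fluorescent substrate, read by fluorescence intensity after 1 h. Primary screen in duplicate at 25 uM; actives then run in concentration series; loss of signal relative to DMSO.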
Chain of human Beta-secretase (BACE), BACE1 (gene 23621) (P56817 whole entry, looked up): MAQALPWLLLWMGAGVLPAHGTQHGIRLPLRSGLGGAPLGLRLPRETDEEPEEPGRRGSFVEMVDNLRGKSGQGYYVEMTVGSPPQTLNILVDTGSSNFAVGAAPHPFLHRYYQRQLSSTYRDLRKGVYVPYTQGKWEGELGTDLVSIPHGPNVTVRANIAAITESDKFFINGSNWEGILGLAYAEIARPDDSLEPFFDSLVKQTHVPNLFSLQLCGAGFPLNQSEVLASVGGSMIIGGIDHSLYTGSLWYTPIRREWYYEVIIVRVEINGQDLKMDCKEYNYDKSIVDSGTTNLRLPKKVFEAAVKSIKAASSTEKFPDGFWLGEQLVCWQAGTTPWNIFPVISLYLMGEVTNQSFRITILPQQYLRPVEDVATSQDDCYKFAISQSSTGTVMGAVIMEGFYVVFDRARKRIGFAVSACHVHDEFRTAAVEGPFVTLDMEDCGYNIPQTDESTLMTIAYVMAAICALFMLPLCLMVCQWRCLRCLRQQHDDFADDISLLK
As for `COC(=O)N(C(=O)N1CO[C@@]2(C(=O)OC)Cc3cc(Cl)ccc3C2=N1)c1ccc(OC(F)(F)F)cc1`, the outcome was inactive.
Regarding `COC(=O)c1c(C(F)F)nc(C(F)(F)F)c(C2=NCCS2)c1CC(C)C`, the AC50 is 8.78 µM (active).
With `CC1(C)C(C(=O)OC(C#N)c2cccc(Oc3ccccc3)c2)C1(C)C` (stereo not drawn), the AC50 is 2.8 µM (active).
`Cc1c(COC(=O)[C@@H]2[C@H](/C=C(\Cl)C(F)(F)F)C2(C)C)cccc1-c1ccccc1`: the result was inactive.
On to `CC1(C)C(C=C(Cl)Cl)C1C(=O)OC(C#N)c1cccc(Oc2ccccc2)c1` (stereo not drawn), for which the result was inactive.
Regarding `CC(C)=CC1C(C(=O)OCc2coc(Cc3ccccc3)c2)C1(C)C` (stereo not drawn), the AC50 was 40.5 µM (active).
Same read-out and setting: to `CCCCOCN(C(=O)CCl)c1c(CC)cccc1CC` belongs 9.39 µM (active).
